# Where a name gives a salt, the structure may show the parent alone.
# Test system: Saccharomyces cerevisiae
# Test: fraction of cells in G1 phase (DNA content, flow cytometry); higher = more cells with unreplicated DNA (G1 delay)
# Details: temperature: 30 C; YPD; BY4741 PDR5+ SNQ2+; drug added to: actively dividing cells; 4.33 h
# Method: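 S. cerevisiae cultures in YPD at 30°C were treated with each drug of the Enzo FDA-approved library at 20 µg/ml (final µM given per drug). Cells were fixed after 6–7 h (S1) or 6 h (S2), or after 4.33 h for BY4741 (S3), then stained with SYTOX Green. %G1 is the Dean-Jett-Fox G1 peak area divided by the G1+G2/M peak areas, written as a fraction and averaged over at least two independent experiments. DMSO reference: mean ~0.49; >0.60 is called High G1 and <0.3876 Low G1. Scale: lower means mitotic delay.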
row,Compound,fraction of cells in G1 phase
1,C[C@@H]1CC[C@H]2[C@@H](C)C(=O)O[C@@H]3O[C@@]4(C)CC[C@@H]1[C@]32OO4 [Artemisinin] (70.8367 µM),0.5

# Same assay, conditions: temperature: 30 C; YPD; JTY2953 pdr5 snq2 (sensitized); drug added to: actively dividing cells; 6 h
row,Compound,fraction of cells in G1 phase
1,C[C@@H]1CC[C@H]2[C@@H](C)C(=O)O[C@@H]3O[C@@]4(C)CC[C@@H]1[C@]32OO4 [Artemisinin] (70.8367 µM),0.691

# Same assay, conditions: temperature: 30 C; YPD; JTY2953 pdr5 snq2 (sensitized); drug added to: cultures diluted from stationary phase; 6-7 h
row,Compound,fraction of cells in G1 phase
1,C=CCN1C[C@H](C(=O)N(CCCN(C)C)C(=O)NCC)C[C@@H]2c3cccc4[nH]cc(c34)C[C@H]21 [Cabergoline] (44.2853 µM),0.496
2,C[C@@H]1CC[C@H]2[C@@H](C)C(=O)O[C@@H]3O[C@@]4(C)CC[C@@H]1[C@]32OO4 [Artemisinin] (70.8367 µM),0.613
3,COc1ccc(CCN2CCC(Nc3nc4ccccc4n3Cc3ccc(F)cc3)CC2)cc1 [Astemizole] (43.6125 µM),0.501
4,COc1ccc2c(c1)[C@]13CCCC[C@@H]1[C@H](C2)N(C)CC3 [Dextromethorphan HBr] (73.6903 µM),0.503
5,O=C1CC[C@@]2(O)[C@H]3Cc4ccc(O)c5c4[C@@]2(CCN3CC2CC2)[C@H]1O5 [Naltrexone HCl] (58.5805 µM),0.509
6,COc1ccc(C(CN(C)C)C2(O)CCCCC2)cc1 (stereo not given) [Venlafaxine HCl] (72.0954 µM),0.453
7,O=C(CCCN1CCC2(CC1)C(=O)NCN2c1ccccc1)c1ccc(F)cc1 [Spiperone] (50.5713 µM),0.484
8,O=P1(N(CCCl)CCCl)NCCCO1 (stereo not given) [Cyclophosphamide monohydrate] (76.6021 µM),0.501
9,CC(NC(C)(C)C)C(=O)c1cccc(Cl)c1 (stereo not given) [Amfebutamone] (83.4211 µM),0.502
10,Cc1cccc(C)c1NC1=NCCCS1 [Xylazine HCl] (90.7693 µM),0.506
11,CC(CCc1ccccc1)NC(C)C(O)c1ccc(O)cc1 (stereo not given) [Buphenine] (59.5415 µM),0.512
12,COc1ccc(C(=O)c2c(C)n(CCN3CCOCC3)c3ccccc23)cc1 [Pravadoline] (52.8436 µM),0.594
13,CN1[C@@H]2CC[C@H]1C[C@@H](OC(=O)C(CO)c1ccccc1)C2 (stereo not given in full) [Atropine sulfate] (69.1138 µM),0.474
14,CN1C[C@@H](NS(=O)(=O)N(C)C)C[C@@H]2c3cccc4c3c(cn4C)C[C@H]21 [Mesulergine HCl] (55.1728 µM),0.547
15,C=C1C[C@@H]2[C@H](CC[C@]3(C)C(=O)CC[C@@H]23)[C@@]2(C)C=CC(=O)C=C12 [Exemestane] (67.4764 µM),0.567
16,CC(C)c1cccc(C(C)C)c1O [Propofol] (112.185 µM),0.511
17,CN(C)C(=O)Oc1cc(OC(=O)N(C)C)cc(C(O)CNC(C)(C)C)c1 (stereo not given) [Bambuterol] (54.4293 µM),0.518
18,C=CCN1CC[C@]23CCCC[C@H]2[C@H]1Cc1ccc(O)cc13 [Levallorphan tartrate] (70.5673 µM),0.476
19,O=C(O)CCCc1ccc(N(CCCl)CCCl)cc1 [Chlorambucil] (65.7421 µM),0.456

row,Compound,fraction of cells in G1 phase
1,C[C@@H]1CN([C@H]2CC[C@](C#N)(c3ccc(F)cc3)CC2)CC[C@]1(C(=O)O)c1ccccc1 [Levocabastine HCl] (47.5588 µM),0.468
2,COc1cccc(C2(O)CCCCC2CN(C)C)c1 (stereo not given) [Tramadol HCl] (75.935 µM),0.492
3,O=C1CCCN1CC#CCN1CCCC1 [Oxotremorine sesquifumarate] (96.9509 µM),0.542
4,N[C@@H](Cc1ccc(N(CCCl)CCCl)cc1)C(=O)O [Melphalan] (65.5294 µM),0.45
5,CN(C)C(=O)Oc1cccc([N+](C)(C)C)c1 [Neostigmine Br] (89.5666 µM),0.485
6,CNC(=O)Oc1ccc2c(c1)[C@]1(C)CCN(C)[C@@H]1N2C [Physostigmine sulfate] (72.6339 µM),0.472
7,CCCC[N+]1(C)[C@@H]2C[C@@H](OC(=O)[C@H](CO)c3ccccc3)C[C@H]1[C@@H]1O[C@@H]12 (stereo not given in full) [Scopolamine n-butylbromide] (55.482 µM),0.488
8,Oc1ccc2c3c1O[C@H]1c4oc5ccccc5c4C[C@@]4(O)[C@@H](C2)N(CC2CC2)CC[C@]314 [Naltriben methanesulfonate hydrate] (39.093 µM),0.45
9,C#CCN(C)C(C)Cc1ccccc1 (stereo not given) [Deprenyl] (89.4055 µM),0.518
10,CC(C)[C@@]1(NC(=O)[C@@H]2C[C@@H]3c4cccc5[nH]cc(c45)C[C@H]3N(C)C2)O[C@@]2(O)[C@@H]3CCCN3C(=O)[C@H](Cc3ccccc3)N2C1=O [Dihydroergocristine mesylate] (32.6932 µM),0.465
11,CO[C@]12C[C@@H](COC(=O)c3cncc(Br)c3)CN(C)[C@@H]1Cc1cn(C)c3cccc2c13 [Nicergoline] (41.2884 µM),0.481
12,COc1ccc2c(c1)[nH]c1c(C)nccc12 [Harmine] (94.227 µM),0.474
13,N[C@@H]1C[C@H]1c1ccccc1.N[C@H]1C[C@@H]1c1ccccc1 [Tranylcypromine] (150.156 µM),0.531
14,CC[C@@H](C(N)=O)N1CCCC1=O [Levetiracetam] (117.5 µM),0.529
15,C[N+](C)(C)CCCCCCCCCC[N+](C)(C)C [Decamethonium 2Br] (77.371 µM),0.472
16,CCCN1C[C@H](CSC)C[C@@H]2c3cccc4[nH]cc(c34)C[C@H]21 [Pergolide mesylate] (63.5937 µM),0.489
17,O=C1C[C@@H]2OCC=C3CN4CC[C@]56c7ccccc7N1[C@H]5[C@H]2[C@H]3C[C@H]46 [Strychnine HCl] (59.8047 µM),0.497
18,Cc1c(N)nc(C(CC(N)=O)NCC(N)C(N)=O)nc1C(=O)NC(C(=O)NC(C)C(O)C(C)C(=O)NC(C(=O)NCCc1nc(-c2nc(C(=O)NCCC[S+](C)C)cs2)cs1)C(C)O)C(O[C@@H]1O[C@@H](CO)[C@@H](O)[C@H](O)[C@@H]1O[C@H]1O[C@H](CO)[C@@H](O)[C@H](OC(N)=O)[C@@H]1O)c1cnc[nH]1 (stereo not given in full) [Bleomycin sulfate] (14.1285 µM),0.924
19,O=C([O-])Cc1ccccc1.[Na+] [Sodium phenylacetate] (126.475 µM),0.487

# — the supplement of paper PMC3342239
